# The panel holds about 79,000 compounds, 15% with a hit somewhere; the sample as a whole holds those more often. Values without a mark were called inactive. Rule as the data show it: active = growth inhibition above about 70%; inactive = the rest.
# Test: NCI Yeast Anticancer Drug Screen. Data for the sgs1 mgt1 strain (AID 161);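 also: 0% = growth of cultures given vehicle only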
# Details: S. cerevisiae sgs1 mgt1 strain, at 50.0 µM, stronger effect = higher value
# Method in brief: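 Growth of a repair-deficient yeast mutant was monitored after compound treatment and expressed as inhibition relative to vehicle-treated cultures.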
row,Compound,growth inhibition
1,O=c1c2c([nH]n1-c1ccccc1)-c1ccccc1CS2,37.8%
2,O=C1CN(c2ccccc2)CC(=O)N2C(c3ccccc3)CCCN12 (stereo not given),-6.05%
3,COC(=O)C1(C)CCCC2(C)C3CCC(C(C)C)CC3CCC12 (stereo not given),20.1%
4,COC(=O)C1(C2CCCCCCC2=O)NC(=S)NC(=O)C1C#N (stereo not given),-28.1%
5,CC1(Cn2ccc(=O)[nH]c2=O)CC(C2(C)OCCO2)C(=O)O1 (stereo not given),-33.1%
6,CN(C)Cc1ccccc1COC(=O)c1ccc(Cl)cc1,15.1%
7,Cc1ccc(S(=O)(=O)OCC2C(COS(=O)(=O)c3ccc(C)cc3)C3C4C5C2C2C3C4C52)cc1 (stereo not given),9.75%
8,O=C(O)COc1ccccc1OCC(=O)O,-8.6%
9,Cc1cc(C=O)c(C)[nH]1,-2.4%
10,CCc1ccc(/C(C#N)=C/c2ccc(N(C)CCC#N)cc2)cc1,18.8%
11,CC(=O)NC(C(=O)NC(CSCc1ccccc1)C(=O)O)=C(C)C (stereo not given),8.9%
12,CC1=CC2OC3C(OC(=O)c4ccccc4)C(OC(=O)c4ccccc4)C(C)(C2(COC(=O)c2ccccc2)CC1)C31CO1 (stereo not given),1.55%
13,Nc1[nH]c(=S)[nH]c(=O)c1N=Nc1c(Br)cc(S(N)(=O)=O)cc1Br,-24.1%
14,CCCCCCC1=CC(=O)CC(=O)C1,16.6%
15,C/C(=N/NC(N)=O)C(=O)O,2.5%
16,Cc1cc([N+](=O)[O-])c(NCCOC(=O)c2ccc([N+](=O)[O-])cc2)c([N+](=O)[O-])c1,-10.9%
17,COc1cc(OC2OC(CO)C(O)C(O)C2O)c2c(O)c3c(=O)cc(C)oc3cc2c1 (stereo not given),2.05%
18,CCCOC(=O)O[C@H]1CC[C@@]2(C)C(=CC[C@H]3[C@@H]4CC[C@H]([C@H](C)CCCC(C)C)[C@@]4(C)CC[C@@H]32)C1,-27.7%
19,O=C(NC(=S)Nc1cc(C(F)(F)F)ccc1Cl)c1ccccc1F,0.35%
20,OCCN(CCO)c1ncnc2c1ncn2CCc1ccccc1,16.2%

row,Compound,growth inhibition
1,Cc1nc2c(=O)[nH]c(=O)[nH]c2[nH]c1=O,-24.6%
2,COC(=O)C(=O)c1c(C(=O)OC)nc2[nH]n(-c3ccccc3)c(=O)c2c1Cc1ccccc1,1.6%
3,CCC1=CC(C(O)CC(C)C)C(C)(Cc2ccc(CC)cn2)NC1c1ccccc1 (stereo not given),40.2%
4,CNC(=S)SC1=NS(=O)(=O)c2ccccc2N1,-2.75%
5,O=C(NC(=O)c1c(F)cccc1F)Nc1ccc(Br)cc1,19.4%
6,CCCCN(C)CC(C)O (stereo not given),-13.8%
7,COc1ccc(C2CC(=O)Oc3cc4c(cc32)OCO4)cc1 (stereo not given),-11.2%
8,COc1cc(C(=O)C/C(CCC(=O)Nc2ccc(Cl)cc2Cl)=N/Nc2nnc(C)n2N)ccc1O,-25.6%
9,COc1ccc(C2CCCCCC2OS(=O)(=O)c2ccc(C)cc2)c(OC)c1OC (stereo not given),-7.15%
10,CC1(C(=O)O)CCC2(C)CCC3(C)C(=CC(=O)C4C5(C)CCC(OC6OC(C(=O)O)C(O)C(O)C6OC6OC(C(=O)O)C(O)C(O)C6O)C(C)(C)C5CCC43C)C2C1 (stereo not given),-2.25%
11,CC(=O)N1c2cc(N=NN(C)C)ccc2NC(=O)CC1C (stereo not given),9.5%
12,C/C(CC(=O)N(C(C)C)C(C)C)=N\NC(=O)c1ccncc1,-18.9%
13,Nc1cc2c(cc1Br)-c1cc(Cl)c(Cl)cc1C2=O,-7.15%
14,CCCc1ccccc1NC(=O)NCCCl,-0.5%
15,COC(=O)C1=C(C)N(NC(=O)c2ccccc2)C2(O)CCCC(=O)C12C (stereo not given),17.8%
16,CCCCCCC1CCCCC1,-29%
17,CC1NC(=O)c2c(-c3ccccc3)nn(-c3ccccc3)c2NC1=O (stereo not given),11.8%
18,S=C(S)N(Cc1ccccc1)Cc1ccccc1 (tested in a mixture with another compound),3.7%
19,CSc1ccc(C2OC(=O)c3ccccc32)c2ccccc12 (stereo not given),21.2%
20,CCOC(=O)C(NC(=O)Cc1ccccc1)C(=O)O (stereo not given),-3.2%

# Test: NCI Yeast Anticancer Drug Screen. Data for the cln2 rad14 strain (AID 165);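 also: 0% = growth equal to vehicle treated cultures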
# Details: S. cerevisiae cln2 rad14 strain, at 50.0 µM, stronger effect = higher value
# Method in brief: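 Yeast strain cln2 rad14, bearing defects in cell cycle control and DNA repair, serves as the test system; values reflect growth inhibition compared with vehicle.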
row,Compound,growth inhibition
1,O=c1c2c([nH]n1-c1ccccc1)-c1ccccc1CS2,9.55%
2,O=C1CN(c2ccccc2)CC(=O)N2C(c3ccccc3)CCCN12 (stereo not given),26.2%
3,COC(=O)C1(C)CCCC2(C)C3CCC(C(C)C)CC3CCC12 (stereo not given),-12.6%
4,COC(=O)C1(C2CCCCCCC2=O)NC(=S)NC(=O)C1C#N (stereo not given),11.2%
5,CC1(Cn2ccc(=O)[nH]c2=O)CC(C2(C)OCCO2)C(=O)O1 (stereo not given),-30.7%
6,CN(C)Cc1ccccc1COC(=O)c1ccc(Cl)cc1,9.75%
7,Cc1ccc(S(=O)(=O)OCC2C(COS(=O)(=O)c3ccc(C)cc3)C3C4C5C2C2C3C4C52)cc1 (stereo not given),13.8%
8,O=C(O)COc1ccccc1OCC(=O)O,0.6%
9,Cc1cc(C=O)c(C)[nH]1,-11.2%
10,CCc1ccc(/C(C#N)=C/c2ccc(N(C)CCC#N)cc2)cc1,5%
11,CC(=O)NC(C(=O)NC(CSCc1ccccc1)C(=O)O)=C(C)C (stereo not given),3.1%
12,CC1=CC2OC3C(OC(=O)c4ccccc4)C(OC(=O)c4ccccc4)C(C)(C2(COC(=O)c2ccccc2)CC1)C31CO1 (stereo not given),7.8%
13,Nc1[nH]c(=S)[nH]c(=O)c1N=Nc1c(Br)cc(S(N)(=O)=O)cc1Br,-24.9%
14,CCCCCCC1=CC(=O)CC(=O)C1,13.6%
15,C/C(=N/NC(N)=O)C(=O)O,-48.4%
16,Cc1cc([N+](=O)[O-])c(NCCOC(=O)c2ccc([N+](=O)[O-])cc2)c([N+](=O)[O-])c1,-69.2%
17,COc1cc(OC2OC(CO)C(O)C(O)C2O)c2c(O)c3c(=O)cc(C)oc3cc2c1 (stereo not given),20.7%
18,CCCOC(=O)O[C@H]1CC[C@@]2(C)C(=CC[C@H]3[C@@H]4CC[C@H]([C@H](C)CCCC(C)C)[C@@]4(C)CC[C@@H]32)C1,3.9%
19,O=C(NC(=S)Nc1cc(C(F)(F)F)ccc1Cl)c1ccccc1F,-6.85%
20,OCCN(CCO)c1ncnc2c1ncn2CCc1ccccc1,-16%

row,Compound,growth inhibition
1,Cc1nc2c(=O)[nH]c(=O)[nH]c2[nH]c1=O,-50.5%
2,COC(=O)C(=O)c1c(C(=O)OC)nc2[nH]n(-c3ccccc3)c(=O)c2c1Cc1ccccc1,-45.9%
3,CCC1=CC(C(O)CC(C)C)C(C)(Cc2ccc(CC)cn2)NC1c1ccccc1 (stereo not given),11.9%
4,CNC(=S)SC1=NS(=O)(=O)c2ccccc2N1,12.4%
5,O=C(NC(=O)c1c(F)cccc1F)Nc1ccc(Br)cc1,7.25%
6,CCCCN(C)CC(C)O (stereo not given),-24.3%
7,COc1ccc(C2CC(=O)Oc3cc4c(cc32)OCO4)cc1 (stereo not given),-11.6%
8,COc1cc(C(=O)C/C(CCC(=O)Nc2ccc(Cl)cc2Cl)=N/Nc2nnc(C)n2N)ccc1O,13.4%
9,COc1ccc(C2CCCCCC2OS(=O)(=O)c2ccc(C)cc2)c(OC)c1OC (stereo not given),-14.8%
10,CC1(C(=O)O)CCC2(C)CCC3(C)C(=CC(=O)C4C5(C)CCC(OC6OC(C(=O)O)C(O)C(O)C6OC6OC(C(=O)O)C(O)C(O)C6O)C(C)(C)C5CCC43C)C2C1 (stereo not given),24.8%
11,CC(=O)N1c2cc(N=NN(C)C)ccc2NC(=O)CC1C (stereo not given),0.65%
12,C/C(CC(=O)N(C(C)C)C(C)C)=N\NC(=O)c1ccncc1,18.7%
13,Nc1cc2c(cc1Br)-c1cc(Cl)c(Cl)cc1C2=O,-23.1%
14,CCCc1ccccc1NC(=O)NCCCl,-30.6%
15,COC(=O)C1=C(C)N(NC(=O)c2ccccc2)C2(O)CCCC(=O)C12C (stereo not given),-29.6%
16,CCCCCCC1CCCCC1,19.9%
17,CC1NC(=O)c2c(-c3ccccc3)nn(-c3ccccc3)c2NC1=O (stereo not given),-3.85%
18,S=C(S)N(Cc1ccccc1)Cc1ccccc1 (tested in a mixture with another compound),-18.8%
19,CSc1ccc(C2OC(=O)c3ccccc32)c2ccccc12 (stereo not given),8.25%
20,CCOC(=O)C(NC(=O)Cc1ccccc1)C(=O)O (stereo not given),-6.4%

# — PubChem BioAssay (NCI)
